The results in this text go back to PubChem BioAssay (NCATS).

Inconclusive results are not listed. Active and inactive are the calls of the source. Unless noted, calls come from the whole dose curve; as a rule, active = well fitted curve in the direction sought with a large enough effect; inconclusive = small, poorly fitted or top-dose-only effect, or another doubt; inactive = no such curve, though single readings can be large; an effect the other way counts as inactive or inconclusive.

The test system of assay [1] is Zika virus NS2B-NS3 protease (linked construct). Kind of assay: Primary screen NINDS Rhodamine qHTS for Zika virus inhibitors (AID 1347160). For activity change, negative = inhibition: % is set by controls: 0 for no effect and ±100 for the full control effect. Note: nearly all actives have a fitted effect of over 55% in size. In short, it runs like this:
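Purified linked NS2B-NS3 protease (NS2B hydrophilic domain joined to NS3 protease by flexible linker), 25 nM in 10 mM Tris-HCl pH 8.0, 0.01% Tween 20. Compounds titrated, 15 min preincubation at room temperature; 1.5 microM Rhodamine110 substrate, FITC fluorescence change over 15 min.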
(qHTS replaces the single test concentration by a dilution series.)

Assay [2] addresses Luciferin 4-monooxygenase (Photinus pyralis) (UniProt P08659). Kind of assay: Primary firefly luciferase (FLuc) qHTS assay for identification of artifact compounds. (AID 1845220).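 For activity change, negative = inhibition: plate controls were DMSO vehicle for no effect and no enzyme for full effect.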 Note: nearly all actives have a fitted effect of over 60% in size. In outline: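 Reaction readout was CCD-imaged luminescence, taken 5 min after adding 10 nM purified firefly enzyme to compound-treated wells holding 10 uM luciferin and ATP in pH 7.6 buffer.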
The nature of assay [3]: Primary fluorescence-based thiol-reactive (MSTI) qHTS assay for identification of artifact compounds. (AID 1845221).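 Note: thiol-reactive compounds lower the probe fluorescence signal; nearly all actives have a fitted effect of over 65% in size.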 In outline:
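Curve-fitted percent inhibition (4-parameter Hill) derived from fluorescence, Ex 525/Em 598 nm, scaled with Acetyl-MSTI and MSTI; 1 h incubation at room temperature.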

The subject of assay [4] is Nanoluciferase (engineered Oplophorus gracilirostris luciferase). Kind of assay: Primary Nanoluciferase (NLuc) qHTS assay for identification of artifact compounds. (AID 1845222).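 Note: NLuc secreted into diluted conditioned medium of S16 cells; 0% = DMSO and -100% = no enzyme.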 In outline: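 Concentration-response data were obtained by luminescence after 5 min with Nano-Glo substrate at 1:100. The enzyme was diluted S16 NLuc-expressing cell medium, preincubated with compound for 15 min at RT. Curves were fitted with a 4-parameter Hill model.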

Assay [5] can be described thus: Primary redox qHTS assay for identification of artifact compounds. (AID 1845223).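 Note: 0% = DMSO and 100% = reference compound.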 In short, it runs like this:
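Amplex Red (25 uM) and HRP (250 mU/mL) in HBSS, with compounds for 15 min, then 250 uM DTT for 30 min, room temperature, dark. Fluorescence 525/598 nm read; normalized to DMSO and 10 uM DA3003; Hill fit.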

For another assay, the system named is C33A. Kind of assay: Primary qHTS to identify gynecologic anti-cancer compounds using libraries of approved drugs and bioactive compounds (AID 1345084). Note: nearly all actives have a fitted effect of over 55% in size. Note: potency is the fitted concentration of half-maximal effect. The conditions noted are these: Gynecologic cancer cell panel viability, ATPlite luminescence, 48 h; series mostly up to 57.5 µM. In short, it runs like this: (§1)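 Cytotoxicity screen measuring ATP content by luciferase luminescence. Each compound is applied at five concentrations for 48 h at 37 C with 5% CO2.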

The test system of assay [6] is Zika virus NS2B-NS3 protease (unlinked complex). Kind of assay: Primary screen GU Rhodamine qHTS for Zika virus inhibitors: Unlinked NS2B-NS3 protease assay (AID 1347159). Note: % is set by controls: 0 for no effect and ±100 for the full control effect; nearly all actives have a fitted effect of over 60% in size. In outline: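 Noncovalent NS2B hydrophilic domain–NS3 protease domain complex (25 nM) preincubated 15 min at room temperature with compounds (up to 114 microM) in 10 mM Tris-HCl pH 8.0, 0.01% Tween 20; 1.5 microM Rhodamine110 substrate added, fluorescence change over 15 min fitted to Hill equation.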

The target of assay [7] is Calcium and integrin-binding protein 1 (Homo sapiens) (UniProt Q99828). Kind of assay: Primary qHTS for Identification of Calcium Integrin Binding Protein 1 (CIB1) Competitor (AID 1508620).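 Note: GST tagged CIB1 binding a fluorescein labelled alphaIIb integrin peptide tracer; top concentration of the series differs between compounds; % is set by controls: 0 for no effect and ±100 for the full control effect.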 In outline: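 Fluorescence polarization competition: CIB1-GST (1 uM final) preincubated with compound 15 min at room temperature, then FITC-labeled alphaIIb peptide (100 nM final) added for another 15 min. Polarization read at Ex 480/Em 540.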
Calcium and integrin-binding protein 1 (Homo sapiens), sequence (Q99828 whole entry, looked up): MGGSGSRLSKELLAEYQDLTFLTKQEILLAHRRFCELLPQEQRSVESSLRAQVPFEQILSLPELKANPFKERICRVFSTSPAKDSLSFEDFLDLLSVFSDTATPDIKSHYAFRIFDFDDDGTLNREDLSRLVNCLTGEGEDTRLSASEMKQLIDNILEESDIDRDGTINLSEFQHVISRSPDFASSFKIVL

A short description of assay [8]: Primary qHTS for inhibitors of nuclear receptor binding SET domain protein 2 (NSD2) in an isogenic RCH-ACV NSD2 p.E1099K mutant (9B) (AID 1645876). Note: potency is the fitted concentration of half-maximal effect; nearly all actives have a fitted effect of over 70% in size.
Assay [9] is described as follows: Primary qHTS for inhibitors of nuclear receptor binding SET domain protein 2 (NSD2) in an RCH-ACV wild type WT cells (2C) (AID 1645877). Note: potency is the fitted concentration of half-maximal effect; nearly all actives have a fitted effect of over 70% in size.
Assay [10] concerns the target Glutathione peroxidase 1 (Homo sapiens) (UniProt P07203). Kind of assay: Primary qHTS Assay for Inhibitors of Recombinant Selenoprotein Glutathione Peroxidase 1 (GPX1) (AID 1845191). For activity, negative = inhibition: % is set by controls: 0 for no effect and ±100 for the full control effect. Note: nearly all actives have a fitted effect of over 65% in size. Note: potency is the fitted concentration of half-maximal effect. In outline:
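Recombinant GPX1 (10 nM final) was preincubated with compound for 30 min at room temperature, then reacted with 1 mM GSH, 0.5 mM CHP, 0.5 mM NADPH and 100 nM glutathione reductase; NADPH fluorescence (340/450 nm) was read at 0 and 15 min.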

Assay [11] has as its target Phospholipid hydroperoxide glutathione peroxidase GPX4 (Homo sapiens) (UniProt P36969). Kind of assay: Primary qHTS Assay for Inhibitors of Recombinant Selenoprotein Glutathione Peroxidase 4 (GPX4) (AID 1845192). For activity change, negative = inhibition: % is set by controls: 0 for no effect and ±100 for the full control effect. Note: nearly all actives have a fitted effect of over 65% in size. Note: potency is the fitted concentration of half-maximal effect. The conditions noted are these: outcome: dose series up to 50 µM unless noted. In outline:
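GR-coupled readout: 100 nM GR, 1 mM GSH, 0.5 mM NADPH; NADPH fluorescence (ex 340/em 450 nm) read at t=0 and after 15 min RT. GPX4 200 nM, preincubated 30 min with compound; substrate 0.5 mM CHP.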

A further assay concerns CASKI. Kind of assay: Primary qHTS to identify gynecologic anti-cancer compounds using libraries of approved drugs and bioactive compounds (AID 1345084). Note: nearly all actives have a fitted effect of over 55% in size. Note: potency is the fitted concentration of half-maximal effect. The conditions noted are these: Gynecologic cancer cell panel viability, ATPlite luminescence, 48 h; series mostly up to 57.5 µM. In outline: as §1
The test system of another assay is HeLa. Described as above. The conditions noted are these: Gynecologic cancer cell panel viability, ATPlite luminescence, 48 h; series mostly up to 57.5 µM. In outline: as §1
(In general: In ATP-based viability assays light output follows the ATP content of the culture.)

Another assay deals with Hek293T. Described as above. The note with it: Gynecologic cancer cell panel viability, ATPlite luminescence, 48 h, control line for the selectivity index; series mostly up to 57.5 µM. In outline:
as §1

For the next assay, the system named is JEG-3. The description is as above. The conditions noted are these: Gynecologic cancer cell panel viability, ATPlite luminescence, 48 h; series mostly up to 57.5 µM. In short, it runs like this: as §1
The test system of another assay is Tov-21-G. The assay is described as above. The conditions noted are these: Gynecologic cancer cell panel viability, ATPlite luminescence, 48 h; series mostly up to 57.5 µM. In outline:
as §1

Another assay deals with Tov112D. Described as above. The note with it: Gynecologic cancer cell panel viability, ATPlite luminescence, 48 h; series mostly up to 57.5 µM. In short, it runs like this: as §1
The subject of another assay is Es-2. The assay is described as above. The conditions noted are these: Gynecologic cancer cell panel viability, ATPlite luminescence, 48 h; series mostly up to 57.5 µM. In outline: as §1
For a further assay, the system named is OV90. The assay is described as above. The conditions noted are these: Gynecologic cancer cell panel viability, ATPlite luminescence, 48 h; series mostly up to 57.5 µM. In short, it runs like this:
as §1

The next assay deals with PA-1. Described as above. The conditions noted are these: Gynecologic cancer cell panel viability, ATPlite luminescence, 48 h; series mostly up to 57.5 µM. In short, it runs like this: as §1
The target of assay [12] is Cytochrome P450 2D6 (Homo sapiens) (UniProt P10635). Kind of assay: Cytochrome P450 family 2 subfamily D member 6 (CYP2D6) small molecule antagonists: luciferase biochemical (cell-free) qHTS assay (AID 1645840; active = well fitted curve in the direction sought with a large enough effect in the repeat runs; an effect the other way counts as inactive or inconclusive). In outline: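 P450-Glo luminescent screen: recombinant CYP2D6 enzyme–proluciferin substrate mix preincubated with compound 10 min at room temperature, then NADPH regeneration added for 1 h at room temperature. Detection reagent added for 20 min; luciferin light read as relative luminescence units.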
Cytochrome P450 2D6 (Homo sapiens), sequence (P10635 whole entry, looked up): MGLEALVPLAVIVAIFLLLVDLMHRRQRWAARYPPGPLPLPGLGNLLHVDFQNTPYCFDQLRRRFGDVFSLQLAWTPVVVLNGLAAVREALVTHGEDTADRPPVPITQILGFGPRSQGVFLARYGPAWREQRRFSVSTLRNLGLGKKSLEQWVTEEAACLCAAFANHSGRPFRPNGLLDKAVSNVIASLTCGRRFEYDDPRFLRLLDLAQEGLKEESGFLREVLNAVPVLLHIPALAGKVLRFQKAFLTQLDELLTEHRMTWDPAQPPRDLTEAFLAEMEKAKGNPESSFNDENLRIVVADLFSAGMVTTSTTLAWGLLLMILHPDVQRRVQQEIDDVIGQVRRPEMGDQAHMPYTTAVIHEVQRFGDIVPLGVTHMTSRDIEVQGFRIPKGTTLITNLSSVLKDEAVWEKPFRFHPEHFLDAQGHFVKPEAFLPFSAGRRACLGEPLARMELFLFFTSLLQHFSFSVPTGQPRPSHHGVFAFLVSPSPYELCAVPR

Assay [13] has as its target Cytochrome P450 2C9 (Homo sapiens) (UniProt P11712). Kind of assay: Cytochrome P450 family 2 subfamily C member 9 (CYP2C9) small molecule antagonists: luciferase biochemical (cell-free) qHTS assay (AID 1645842; active = well fitted curve in the direction sought with a large enough effect in the repeat runs; an effect the other way counts as inactive or inconclusive). In short, it runs like this: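 Luminescence, after 20 min with luciferin detection reagent, reflected CYP2C9 turnover during a 1 h NADPH-driven reaction at 37C. Enzyme-substrate mix contained 0.4% bovine serum albumin and was preincubated with compound 10 min at room temperature.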

In a further assay the test system is CAOV3. Kind of assay: Primary qHTS to identify gynecologic anti-cancer compounds using libraries of approved drugs and bioactive compounds (AID 1345084). Note: nearly all actives have a fitted effect of over 55% in size. Note: potency is the fitted concentration of half-maximal effect. The conditions noted are these: Gynecologic cancer cell panel viability, ATPlite luminescence, 48 h; series mostly up to 57.5 µM. In short, it runs like this: as §1
The nature of assay [14]: P-glycoprotein substrates identified in KB-8-5-11 adenocarcinoma cell line, qHTS therapeutic library screen (AID 1346987). Note: potency is the fitted concentration of half-maximal effect; nearly all actives have a fitted effect of over 65% in size. In outline:
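Steps: plate 500 KB-8-5-11 cells/well in DMEM + 10% FCS (colchicine removed); pin compounds in dose-response; incubate 72 h, 37 degree C, 5% CO2; add CellTiter-Glo, 5 min; read luminescence.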

The nature of assay [15]: qHTS drug screen for cell cycle checkpoint inhibitors in PARPi-resistant BRCA-mutant ovarian cancer cell lines. (AID 1963452; calls by dose curve). The conditions noted are these: PEO1/OlaR viability, CellTiter-Glo luminescence, 96 h, stronger effect = lower value. In outline: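 PEO1, PEO4 and PEO1/OlaR ovarian cancer cells, 600 per well, exposed 96 h at 37C to a dilution series. Viability read by CellTiter-Glo luminescence, normalized to DMSO and empty wells; activity summarized as Z-AUC.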

A further assay concerns SKOV3. Kind of assay: Primary qHTS to identify gynecologic anti-cancer compounds using libraries of approved drugs and bioactive compounds (AID 1345084). Note: nearly all actives have a fitted effect of over 55% in size. Note: potency is the fitted concentration of half-maximal effect. The note with it: Gynecologic cancer cell panel viability, ATPlite luminescence, 48 h; series mostly up to 57.5 µM. In short, it runs like this: as §1

Phospholipid hydroperoxide glutathione peroxidase GPX4 (Homo sapiens), sequence (P36969 whole entry, looked up): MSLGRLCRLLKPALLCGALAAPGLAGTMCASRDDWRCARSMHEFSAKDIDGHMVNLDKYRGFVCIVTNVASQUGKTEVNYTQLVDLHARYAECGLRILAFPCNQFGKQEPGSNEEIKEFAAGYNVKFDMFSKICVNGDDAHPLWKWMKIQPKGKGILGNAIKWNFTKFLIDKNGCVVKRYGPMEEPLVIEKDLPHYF
Glutathione peroxidase 1 (Homo sapiens), sequence (P07203 whole entry, looked up): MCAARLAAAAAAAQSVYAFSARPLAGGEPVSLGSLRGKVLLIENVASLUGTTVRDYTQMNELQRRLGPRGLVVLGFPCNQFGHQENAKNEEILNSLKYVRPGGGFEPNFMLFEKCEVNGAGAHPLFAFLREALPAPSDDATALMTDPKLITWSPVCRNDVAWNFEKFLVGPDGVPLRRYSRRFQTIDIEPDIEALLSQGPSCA
Cytochrome P450 2C9 (Homo sapiens), sequence (P11712 whole entry, looked up): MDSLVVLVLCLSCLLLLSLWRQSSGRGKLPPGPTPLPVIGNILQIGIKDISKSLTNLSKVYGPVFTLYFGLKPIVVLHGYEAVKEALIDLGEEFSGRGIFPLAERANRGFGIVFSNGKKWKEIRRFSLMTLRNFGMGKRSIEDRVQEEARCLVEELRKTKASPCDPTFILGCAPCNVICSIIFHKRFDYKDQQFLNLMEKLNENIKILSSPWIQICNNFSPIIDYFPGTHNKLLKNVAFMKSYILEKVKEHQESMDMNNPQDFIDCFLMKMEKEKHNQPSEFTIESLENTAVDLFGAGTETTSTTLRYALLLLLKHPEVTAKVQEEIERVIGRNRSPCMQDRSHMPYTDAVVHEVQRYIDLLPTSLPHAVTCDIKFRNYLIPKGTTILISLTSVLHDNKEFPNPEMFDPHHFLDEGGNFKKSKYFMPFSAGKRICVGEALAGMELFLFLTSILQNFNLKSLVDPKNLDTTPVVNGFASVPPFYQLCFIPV

In the case of `N#Cc1ccc(-c2ccc(NC(=O)Nc3ccc(-c4ccnc5nc[nH]c45)cc3)cc2)cc1`, the Potency entry in assay [1], in assay [2], in [3], in assay [4] and in [5] was “inactive” in each case. For the same compound, the Potency in the assay on C33A is 5.01 µM (active).

Take `CC1CCC2(NC1)OC1CC3C4CC=C5CC(O[C@@H]6O[C@H](CO)[C@@H](O[C@@H]7O[C@@H](C)[C@H](O)[C@@H](O)[C@H]7O)[C@H](O)[C@H]6O[C@@H]6O[C@@H](C)[C@H](O)[C@@H](O)[C@H]6O)CCC5(C)C4CCC3(C)C1C2C` (stereo not given in full): the Potency result in assay [6], in assay [1], in assay [10] and in assay [11] was “inactive” throughout. The outcome in [7] was inactive. Further, the Potency in assay [8] is 3.46 µM (active); in assay [9], 3.88 µM (active). Also, the activity change, negative = inhibition in [2] was -5.29% [at 11.6 µM] (inactive). For the same compound, in assay [3], the activity change, negative = thiol reactive was 179% [at 11.5 µM] (inactive). In [4], the activity, negative = inhibition is -1.63% [at 11.6 µM] (inactive). Moreover, the activity change, negative = cytotoxicity in the assay on CASKI was -25.1% [at 11.6 µM] (inactive); in the assay on HeLa, -18.6% [at 11.6 µM] (inactive); with Hek293T it was -11.9% [at 11.6 µM] (inactive); in the assay with JEG-3 it was 4.54% [at 11.6 µM] (inactive); with Tov-21-G, -23.3% [at 11.6 µM] (inactive); in the assay on Tov112D, -18.2% [at 11.6 µM] (inactive).

As to `C=C1C(=O)O[C@H]2[C@H]1[C@@H](OC(=O)/C(C)=C\C)C[C@]1(C)O[C@@H]1[C@H]1O[C@H]1C(=C)[C@H]2O`, the Potency result in assay [6], in [1], in assay [10], in [11], in [2] and in [3] was “inactive” each time. Besides, the Potency entry (in assay [4]; in assay [5]; in the assay with HeLa; in the assay with OV90) was “inactive” throughout. The outcome in assay [7] was inactive. Besides, the Potency in [8] is 7.13 µM (active); in [9], 4.5 µM (active); with Es-2 it was 11.2 µM (active); with PA-1, 12.6 µM (active).

For `CCOC(=O)c1cnn(-c2ccc(NC(=O)C(Cl)=C(Cl)Cl)cc2)c1C(F)(F)F`, the Potency result in assay [1], in assay [10], in [11], in assay [2], in assay [3] and in [4] was “inactive” in each case. The Potency result (in assay [5]; with Es-2; in the assay with HeLa; in the assay on Hek293T) was “inactive” throughout. In addition, the result in assay [7] was inactive. Moreover, the Potency in assay [12] is 15.1 µM (active); in [13], 6.74 µM (active); in assay [8], 11.5 µM (active); in assay [9] it was 6.49 µM (active); with CAOV3, 6.31 µM (active).

For the compound `COc1ccc(-c2cc(C(O)C3CCCCN3)c3ccccc3n2)cc1` (stereo not given), the Potency is 20.6 µM (active) in assay [14]; 10.7 µM (active) in [13]; 7.42 µM (active) in assay [8]; 4.68 µM (active) in assay [9]; 20.2 µM (active) in assay [10]; 22.7 µM (active) in assay [11]. Besides, the Potency in the assay on OV90 was 31.6 µM (active); in the assay on SKOV3, 28.2 µM (active). The Potency entry in [6], in assay [1], in [2], in [3], in assay [4] and in [5] was “inactive” throughout. Besides, the Z-AUC in assay [15] is -0.506 (inactive); in assay [15] (measured here: PEO1 parental Z-AUC) it was -0.864; in assay [15] (measured here: PEO4 Z-AUC), -0.334.
